# POLK inh = blocks human DNA polymerase kappa activity; Q9UBT6; purified Pol kappa, fluorescent DNA synthesis assay, 10 min; Potency, µM (top dose mostly 107 µM), for inactives: top-dose activity, negative = inhibition, most hits filed as inhibitors; 400,000 tested, 0.53% active; AID 588579; further: on the % scale 0 is the no-effect control and ±100 the full control effect
#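 Kinetic fluorescence screen: compound preincubated 15 min RT with 10 nM enzyme; 50 nM substrate (final) initiates; reads at 0/10 min.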
# POLI inh = DNA polymerase iota (human) inhibition; Potency, µM (top dose mostly 115 µM), inactives show at the top dose activity, negative = inhibition, hits mostly inhibitors; 390,000 tested, 1% active; Q9UNA4; Pol iota fluorescent replication assay, 10 min
#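 Fluorescent replication assay read twice, at 0 min and 10 min after adding 50 nM (final) substrate. Enzyme (10 nM) and compounds were first incubated 15 min at room temperature; enzyme-free buffer wells were negative controls.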
# POLB inh = blocks human DNA polymerase beta activity. P06746. Pol beta primer extension/strand displacement, fluorescence kinetic. Potency, µM (doses to about 114 µM), without a hit: at the top dose activity change, negative = inhibition, hits mostly inhibitors. 340,000 tested, 1.3% active. AID 485314; further: on the % scale 0 is the no-effect control and ±100 the full control effect
#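 Preincubation: enzyme (10 nM) with compound, 15 min, RT. Reaction: substrate added to 50 nM final. Reads: 0 and 10 min. Analysis: normalized, Hill fit.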
# GLS inh = blocks human kidney-isoform glutaminase activity; O94925; AID 624170; Potency, µM (titrated, usually from 45.5 µM), inactives show at the top dose activity change, negative = inhibition, usual class: inhibitors; 410,000 tested, 0.21% active; GLS enzymatic activity, qHTS titration; further: on the % scale 0 is the no-effect control and ±100 the full control effect
#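 Two-point fluorescence kinetic (t0, 30 min RT) for hKGA; glutamate detected via glutamate oxidase–HRP–Amplex Red. Substrate: 1 mM L-glutamine solution; buffer 45 mM KH2PO4, pH 8.2.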
# Pol eta inh = DNA polymerase eta (human) inhibition | Potency, µM (series often up to 114 µM), for inactives: top-dose activity change, negative = inhibition, usual class: inhibitors | recombinant Pol eta, fluorescent DNA replication assay | 390,000 tested, 1.2% active | Q9Y253; further: on the % scale 0 is the no-effect control and ±100 the full control effect
#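 Pol eta (10 nM) was preincubated with compounds for 15 min at room temperature, after which fluorescent replication substrate (50 nM final) was added to start the reaction. Fluorescence was read kinetically at 0 and 10 min.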
# APE1 inh-1 = APE1 (human) endonuclease inhibition | Potency, µM (titrated, usually from 65.8 µM), for inactives: top-dose activity change, negative = inhibition, hits mostly inhibitors | recombinant APE1, TAMRA/BHQ-2 abasic DNA cleavage fluorescence | 350,000 tested, 0.35% active | P27695;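 further: plate controls were vehicle for no effect and reference inhibitor for full effect; nearly all actives have a fitted effect of over 55% in size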
#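 Incision of a quenched TAMRA/BHQ-2 THF abasic-site duplex (50 nM) by 0.75 nM APE1, after 15 min compound preincubation, measured as fluorescence increase over three 60 s reads. Values normalized to buffer, DMSO and NSC13755 control wells.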
# APE1 dye cs = displaces fluorescent dye from DNA, flagging APE1 artifacts. 480 tested, 7% active. shares compounds with APE1 inh-1. AID 2564. DNA fluorescent dye displacement counterscreen, fluorescence. Potency, µM (titrated, usually from 28.5 µM), without a hit: at the highest dose activity change, negative = inhibition, hits mostly inhibitors;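 further: loss of thiazole orange fluorescence as the dye is displaced from duplex DNA; 0% = ThO with dsDNA and no compound and -100% = ThO without dsDNA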
# EndoIV counter = blocks E. coli endonuclease IV DNA cleavage; shares compounds with APE1 inh-1; E. coli Endo IV, fluorogenic AP-site DNA cleavage; Potency, µM (highest dose often 27.1 µM), for the others: top-dose activity change, negative = inhibition, most hits filed as inhibitors; 560 tested, 4% active; AID 2565;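 further: plate controls were uninhibited enzyme wells for no effect and no enzyme buffer wells for full effect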
# APE1 inh-2 = confirmation of inhibitors of human APE1 endonuclease. Potency, µM (series often up to 57.1 µM), without a hit: at the highest dose activity change, negative = inhibition, hits mostly inhibitors. purified APE1, fluorogenic abasic-site DNA cleavage. shares compounds with APE1 inh-1. 750 tested, 44% active; further: on the % scale 0 is the no-effect control and ±100 the full control effect; nearly all actives have a fitted effect of over 30% in size
# APE1 FP = APE1 (human) DNA binding inhibition, fluorescence polarization | Potency, µM (doses to about 28.5 µM), for inactives: at the top dose activity, negative = inhibition, actives largely listed as inhibitors | shares compounds with APE1 inh-1 | APE1 binding to TAMRA-labelled double-stranded DNA, fluorescence polarization displacement | 480 tested, 7% active; further: on the % scale 0 is the no-effect control and ±100 the full control effect
# * hit, by the source's call; ? = inconclusive; . = no result shown; ! = not confirmed by another sample; [ ] = another dose, or the depositor's remark. Compounds with a hit are over-represented: about 2.4% of the library has one in this group of screens. The call rests on the fitted dose curve; in most records, active means well fitted curve in the direction sought with a large enough effect; inconclusive means small, poorly fitted or top-dose-only effect, or another doubt; inactive means no such curve, though single readings can be large; an effect the other way counts as inactive or inconclusive. Potency means the concentration at half of the fitted maximal effect.
SMILES,POLK inh,POLI inh,POLB inh,GLS inh,Pol eta inh,APE1 inh-1,EndoIV counter,APE1 inh-2,others
CCOC(=O)NC1(Nc2ccc(Cl)cn2)Oc2ccccc2O1,.,.,?,.,.,2.5µM*,.,-22%,
Clc1ccc2oc(-c3ccccc3)nc2c1,-6%,13%,1%,4%,5%,3%,.,.,
COc1ccc(-c2csc(/C(C#N)=C\c3ccc(OC)c([N+](=O)[O-])c3)n2)cc1,-12%,20%,-2%,15%,-9%,4%,.,.,
NC(=O)c1ccccc1NC(=O)CCCCCn1nnc2ccccc2c1=O,-12%,-9%,20%,6%,-4%,39%,.,.,
CCOC(=O)c1c(N)n(-c2cccc(OC)c2)c2nc3ccccc3nc12,-18%[60.1 µM],?,2%,-13%,-3%,.,.,.,
Cc1nc(N)sc1-c1csc(Nc2ncccn2)n1,-27%,?,?,-23%,?,?,.,?,
Cc1cc(C(=O)CSc2nnc3ccccn23)c(C)n1-c1ccccc1,-2%,27%,29%,-1%,-11%,6%,.,.,
CCc1ccc(NC(=O)Cn2ccn(-c3cccc(Cl)c3)c(=O)c2=O)cc1,-10%,-26%,0%,-4%,0%,20%,.,.,
C=C(Cl)COc1ccc2c(CCC)cc(=O)oc2c1,-8%,17%,16%,1%,-22%,15%,.,-27%,
N#C/C(=C/c1ccc(-c2cc(C(=O)O)cc(C(=O)O)c2)o1)c1nc2ccccc2s1,.,.,20µM*,.,.,?,?,14µM*,APE1 dye cs=?;APE1 FP=-8%
CCOC(=O)CNS(=O)(=O)c1cc(-c2nn(C)c(=O)c3ccccc23)ccc1C,?,25µM*,35µM*,48%,?,35µM*,9%,10µM*,APE1 dye cs=-7%;APE1 FP=-14%
O=C(CSc1nc(NS(=O)(=O)c2ccccc2)cc(=O)[nH]1)Nc1ccc(Cl)cc1,45µM*,16µM*,20µM*,1%,-19%,-4%,.,-16%,
O=C(NCCCNC(=O)c1cnccn1)c1cccc(Cl)c1,0%,22%,-21%,3%,-11%,45%,.,.,
Cc1ccc(C2(O)C(=O)c3ccccc3C2=O)c(O)c1C,2%,?,46%,0%,-9%,3%,.,?,
O=[N+]([O-])c1ccc(/C=C/C2=NN(c3ccccc3)C(c3ccco3)C2)o1 (stereo unspecified),?,?,?,17%,?,?,?,14µM*,APE1 dye cs=21%;APE1 FP=-86%
CC1=NNC(=O)/C1=C\c1cn(-c2ccccc2)nc1-c1cccs1,-9%,?,18%,-20%,-16%,16%,.,.,
